In PubChem BioAssay AID1159580 (chemical genetic matrix, 2015):
Values joined by “and” are separate entries in the source; they are usually repeats but may differ in a detail not shown here. Equal values may be shown once. The whole screen tested about 5,500 compounds, of which about 2,000 (36%) were called active. Inconclusive results (about 18%) are left out. No stated cut-off is given here; in the data, active means normalized growth mostly below about 0.91 (no sharp cut-off); inconclusive means no clear call, values can overlap the other calls; inactive means mostly above about 0.92. Some of the results follow.

Assay: chemical genetic growth profiling, strain panel (AID 1159580);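 further: tested at 20 µM; growth read once vehicle control cultures reached saturation at 30 °C; 1 = growth at the plate median or of vehicle wells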
Conditions: growth OD

Measured: normalized growth

O=C(O)c1cc([N+](=O)[O-])ccc1NCCCc1ccccc1
inactive: S. cerevisiae deletion strains, locus YKL190W, strain CNB1, stronger effect = lower value 0.967 | S. cerevisiae deletion strains, locus YKR001C, strain vps1, stronger effect = lower value 0.934 | S. cerevisiae deletion strains, locus YLR039C, strain RIC1, stronger effect = lower value 0.973 | S. cerevisiae deletion strains, locus YLR058C, strain SHM2, stronger effect = lower value 0.964 | S. cerevisiae deletion strains, locus YLR102C, strain apc9, stronger effect = lower value 0.93 | S. cerevisiae deletion strains, locus YLR262C, strain YPT6, stronger effect = lower value 0.933 | S. cerevisiae deletion strains, locus YLR268W, strain sec22, stronger effect = lower value 0.957 | S. cerevisiae deletion strains, locus YLR330W, strain CHS5, stronger effect = lower value 0.927 | S. cerevisiae deletion strains, locus YLR342W, strain FKS1 (second series), stronger effect = lower value 0.952 | S. cerevisiae deletion strains, locus YLR371W, strain rom2, stronger effect = lower value 0.951 | S. cerevisiae deletion strains, locus YLR418C, strain cdc73, stronger effect = lower value 0.901 | S. cerevisiae deletion strains, locus YML016C, strain PPZ1, stronger effect = lower value 0.958 | S. cerevisiae deletion strains, locus YML032C, strain rad52, stronger effect = lower value 0.968 | S. cerevisiae deletion strains, locus YML124C, strain tub3, stronger effect = lower value 0.935 | S. cerevisiae deletion strains, locus YMR223W, strain ubp8, stronger effect = lower value 0.945 | S. cerevisiae deletion strains, locus YMR263W, strain SAP30, stronger effect = lower value 1.01 | S. cerevisiae deletion strains, locus YMR307W, strain GAS1, stronger effect = lower value 0.945 | S. cerevisiae deletion strains, locus YNL067W, strain RPL9B, stronger effect = lower value 0.998 | S. cerevisiae deletion strains, locus YNL128W, strain TEP1, stronger effect = lower value 0.974 | S. cerevisiae deletion strains, locus YNL153C, strain GIM3, stronger effect = lower value 1.03 and 0.971 | S. cerevisiae deletion strains, locus YNL175C, strain NOP13, stronger effect = lower value 0.95 | S. cerevisiae deletion strains, locus YNL197C, strain WHI3, stronger effect = lower value 0.949 | S. cerevisiae deletion strains, locus YNL224C, strain SQS1, stronger effect = lower value 0.945 | S. cerevisiae deletion strains, locus YNL233W, strain BNI4, stronger effect = lower value 1 | S. cerevisiae deletion strains, locus YNL307C, strain MCK1, stronger effect = lower value 0.939 | S. cerevisiae deletion strains, locus YNL322C, strain KRE1, stronger effect = lower value 0.968 | S. cerevisiae deletion strains, locus YNR052C, strain pop2, stronger effect = lower value 0.949 | S. cerevisiae deletion strains, locus YOL006C, strain TOP1, stronger effect = lower value 1.07 | S. cerevisiae deletion strains, locus YOL012C, strain htz1 0.889 | S. cerevisiae deletion strains, locus YOR061W, strain CKA2, stronger effect = lower value 0.972 | S. cerevisiae deletion strains, locus YOR069W, strain VPS5, stronger effect = lower value 0.958 | S. cerevisiae deletion strains, locus YOR083W, strain WHI5 (second series), stronger effect = lower value 0.978 | S. cerevisiae deletion strains, locus YOR136W, strain idh2, stronger effect = lower value 0.993 | S. cerevisiae deletion strains, locus YOR144C, strain elg1, stronger effect = lower value 0.939 | S. cerevisiae deletion strains, locus YOR184W, strain ser1, stronger effect = lower value 0.948 | S. cerevisiae deletion strains, locus YOR316C, strain cot1, stronger effect = lower value 0.945 | S. cerevisiae deletion strains, locus YPL055C, strain LGE1, stronger effect = lower value 1.01 and 1.02 | S. cerevisiae deletion strains, locus YPR163C, strain tif3, stronger effect = lower value 0.925 | S. cerevisiae deletion strains, locus YPR167C, strain met16, stronger effect = lower value 0.943 | S. cerevisiae deletion strains, strain wtn01, stronger effect = lower value 0.967 | S. cerevisiae strains, strain wild type, stronger effect = lower value 0.963
active: S. cerevisiae deletion strains, locus YKL085W, strain MDH1, stronger effect = lower value 0.848 | S. cerevisiae deletion strains, locus YMR078C, strain ctf18, stronger effect = lower value 0.903 | S. cerevisiae deletion strains, locus YNL250W, strain rad50, stronger effect = lower value 0.851 | S. cerevisiae deletion strains, locus YNL271C, strain bni1, stronger effect = lower value 0.874 | S. cerevisiae deletion strains, locus YNL298W, strain CLA4, stronger effect = lower value 0.753 | S. cerevisiae deletion strains, locus YOL147C, strain pex11, stronger effect = lower value 0.931 | S. cerevisiae deletion strains, locus YPR119W, strain clb2, stronger effect = lower value 0.924 | S. cerevisiae deletion strains, locus YPR141C, strain kar3, stronger effect = lower value 0.872
